Measurements reported in PubChem BioAssay (NCATS).
Values joined by “and” are separate entries in the source; they are usually repeats but may differ in a detail not shown here. Equal values may be shown once. Results filed as inconclusive are left out. Active and inactive are the calls of the source. The call rests on the fitted dose curve; in most records, active means well fitted inhibition curve with a large enough effect; inconclusive means small, poorly fitted or top-dose-only effect; inactive means flat fitted curve, though single readings scatter.

Key:
CRL-7250 [1] = test: Cytotoxic Profiling of Annotated Libraries Using Quantitative High-Throughput Screening (AID 1296008); details: Five cell lines viability, CellTiter-Glo ATP luminescence, 48-72 h; max response: stronger effect = lower value; on max response: on the % scale 0 is the no-effect control and ±100 the full control effect
How it was run: (§1)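 Cytotoxicity was measured as CellTiter-Glo ATP luminescence, read after 10 min at room temperature. Compound treatment of the cells lasted 48 or 72 hr at 37 degrees Celsius in a qHTS format.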

HEK293 = test: as above; details: Five cell lines viability, CellTiter-Glo ATP luminescence, 48-72 h; max response: stronger effect = lower value
How it was run: as §1

HaCat [2] = test: as above; details: Five cell lines viability, CellTiter-Glo ATP luminescence, 48-72 h; max response: stronger effect = lower value
How it was run: as §1

KB-3-1 = test: as above; details: Five cell lines viability, CellTiter-Glo ATP luminescence, 48-72 h; max response: stronger effect = lower value
How it was run: as §1

NIH3T3 [3] = test: as above; details: Five cell lines viability, CellTiter-Glo ATP luminescence, 48-72 h; max response: stronger effect = lower value
How it was run: as §1

CRL-7250 [4] = test: qHTS assay to identify novel small-molecules to repurpose for Merkel cell carcinoma treatment (AID 1296009); details: MCC and control cell lines, CellTiter-Glo viability, 72 h; at 44.8 µM (top of the series) unless noted; further: potency means the concentration at half of the fitted maximal effect
How it was run: (§2)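 72 hr, 37 degree celsius; NPC 8-pt / MIPE 11-pt dose response; compound pinned in DMSO; CellTiter-Glo, 10 min RT, luminescence; normalized to no-cell and DMSO controls.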

HEK293T = test: as above; details: MCC and control cell lines, CellTiter-Glo viability, 72 h; at 44.8 µM (top of the series) unless noted
How it was run: as §2

MCC-13 = test: as above; details: MCC and control cell lines, CellTiter-Glo viability, 72 h; series mostly up to 46 µM
How it was run: as §2

MKL-1 = test: as above; details: MCC and control cell lines, CellTiter-Glo viability, 72 h; series mostly up to 46 µM
How it was run: as §2

MKL-2 = test: as above; details: MCC and control cell lines, CellTiter-Glo viability, 72 h; series mostly up to 46 µM
How it was run: as §2

UISO = test: as above; details: MCC and control cell lines, CellTiter-Glo viability, 72 h; series mostly up to 46 µM
How it was run: as §2

HACAT [5] = test: as above; details: MCC and control cell lines, CellTiter-Glo viability, 72 h; at 44.8 µM (top of the series) unless noted
How it was run: as §2

NIH3T3 [6] = test: as above; details: MCC and control cell lines, CellTiter-Glo viability, 72 h; at 44.8 µM (top of the series) unless noted
How it was run: as §2

MCC-26 = test: as above; details: MCC and control cell lines, CellTiter-Glo viability, 72 h; series mostly up to 46 µM
How it was run: as §2

SC27B = test: qHTS profiling for inhibitors of Plasmodium falciparum proliferation (AID 504749); further: potency means the concentration at half of the fitted maximal effect; details: P. falciparum in erythrocytes, SYBR Green DNA, 72 h; series mostly up to 28.7 µM
How it was run: (§3)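 Infected RBCs, 0.3% parasitemia/2.5% Hct final; cpd 72 h, 37 C, 5% CO2; lysis buffer with saponin/triton/SYBR Green I, o/n RT dark; FI 485/535; norm. to artemisinin (0.29 uM) and DMSO.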

TAB109 = test: as above; details: P. falciparum in erythrocytes, SYBR Green DNA, 72 h; series mostly up to 28.7 µM
How it was run: as §3

TAB113 = test: as above; details: P. falciparum in erythrocytes, SYBR Green DNA, 72 h; series mostly up to 28.7 µM
How it was run: as §3

TAB165 = test: as above; details: P. falciparum in erythrocytes, SYBR Green DNA, 72 h; series mostly up to 28.7 µM
How it was run: as §3

W2 = test: as above; details: P. falciparum in erythrocytes, SYBR Green DNA, 72 h; series mostly up to 28.7 µM
How it was run: as §3
Further: nearly all actives have a fitted effect of over 60% in size.

Oc1ccc2c3c1O[C@H]1c4[nH]c5c(c4C[C@@]4(O)[C@@H](C2)N(CC2CC2)CC[C@]314)C[C@@]1(O)[C@H]2Cc3ccc(O)c4c3[C@@]1(CCN2CC1CC1)[C@H]5O4
inactive: outcome (CRL-7250 [1]) | outcome (HEK293) | max response (HaCat [2]) -0.228% | outcome (KB-3-1) | max response (NIH3T3 [3]) -5.25% | outcome (CRL-7250 [4]) | outcome (HEK293T) | Potency (MCC-13) | Potency (MKL-1) | Potency (MKL-2) | Potency (UISO)

c1cc2c(cc1[C@H]1OC[C@H]3[C@H]1CO[C@H]3c1ccc3c(c1)OCO3)OCO2
inactive: max response (CRL-7250 [1]) -11.7% | outcome (HEK293) | outcome (HaCat [2]) | max response (KB-3-1) 6.13% | outcome (NIH3T3 [3]) | outcome (HACAT [5]) | outcome (HEK293T) | Potency (MCC-13) | Potency (MKL-1) | Potency (MKL-2) | outcome (NIH3T3 [6]) | Potency (UISO)

C[C@]12Cc3cn[nH]c3C[C@@H]1CC[C@@H]1[C@H]2CC[C@@]2(C)[C@H]1CC[C@]2(C)O
inactive: max response (CRL-7250 [1]) 3.97% | max response (HEK293) -21.8% | outcome (HaCat [2]) | max response (KB-3-1) -0.691% | max response (NIH3T3 [3]) -12.4% | outcome (HACAT [5]) | Potency (MCC-13) | Potency (MKL-1) | Potency (MKL-2) | Potency (UISO)

CC(=O)Nc1ccc(OC[C@](C)(O)C(=O)Nc2ccc([N+](=O)[O-])c(C(F)(F)F)c2)cc1
inactive: max response (CRL-7250 [1]) -1.8% and -4.07% | max response (HEK293) -11.2% | outcome (HEK293) | max response (HaCat [2]) -8.66% and -10.1% | max response (KB-3-1) -13.4% and 7.92% | max response (NIH3T3 [3]) 2.34% | outcome (NIH3T3 [3]) | outcome (HEK293T) | Potency (MCC-13) | Potency (MCC-26) | Potency (MKL-1) | Potency (MKL-2) | outcome (NIH3T3 [6]) | Potency (UISO)

CCCC[N+]1(C)[C@H]2CC(OC(=O)[C@H](CO)c3ccccc3)C[C@H]1[C@H]1O[C@H]12 (stereo partly drawn)
inactive: max response (CRL-7250 [1]) -3.26% | max response (HEK293) -1.83% | outcome (HaCat [2]) | max response (KB-3-1) -2.74% | max response (NIH3T3 [3]) -3.27% | outcome (HACAT [5]) | Potency (MCC-13) | Potency (MKL-1) | Potency (MKL-2) | Potency (UISO)

C[C@@H]1[C@H](O)[C@@H](C)C=CC=CCCC=CC=CC=CC=C[C@H](O[C@H]2O[C@@H](C)[C@H](O)[C@@H](N)[C@@H]2O)CC2O[C@](O)(C[C@@H](O)[C@H](O)CC[C@@H](O)C[C@@H](O)C[C@@H](O)CC(=O)O[C@H]1C)C[C@H](O)[C@H]2C(=O)O
inactive: max response (CRL-7250 [1]) 4.08% | max response (HEK293) 2.42% | outcome (HaCat [2]) | outcome (KB-3-1) | max response (NIH3T3 [3]) -3.28% | outcome (HACAT [5]) | Potency (MCC-13) | Potency (MKL-1) | Potency (MKL-2) | Potency (UISO)

S=C(NC1CCCCC1)N1CCC(c2cnc[nH]2)CC1
inactive: max response (CRL-7250 [1]) -0.728% | max response (HEK293) -0.423% | max response (HaCat [2]) -12.4% | max response (KB-3-1) -10.7% | max response (NIH3T3 [3]) -20.5%

O=C1C(I)=CC(=C(c2cc(I)c(O)c(I)c2)c2ccccc2C(=O)O)C=C1I
inactive: outcome (CRL-7250 [1]) | max response (HEK293) -13.3% | outcome (HaCat [2]) | max response (KB-3-1) -3.52% and 5.85% | outcome (NIH3T3 [3]) | outcome (CRL-7250 [4]) | outcome (HACAT [5]) | Potency (MKL-1) | Potency (MKL-2) | outcome (NIH3T3 [6]) | Potency (UISO)

C[C@H]([C@H](O)CCC(C)(C)O)[C@H]1CC[C@@]2(O)C3=CC(=O)[C@@H]4C[C@@H](O)[C@@H](O)C[C@]4(C)[C@@H]3CC[C@]12C
inactive: max response (CRL-7250 [1]) -2.7% | outcome (HEK293) | outcome (HaCat [2]) | max response (KB-3-1) -1.89% | outcome (NIH3T3 [3]) | outcome (HACAT [5]) | outcome (HEK293T) | Potency (MCC-13) | Potency (MCC-26) | Potency (MKL-1) | Potency (MKL-2) | outcome (NIH3T3 [6]) | Potency (UISO)

O=S(=O)(F)Cc1ccccc1
inactive: outcome (CRL-7250 [1]) | outcome (HEK293) | max response (HaCat [2]) -8.02% | max response (KB-3-1) 3.23% | max response (NIH3T3 [3]) 3.32% | outcome (CRL-7250 [4]) | outcome (HEK293T) | Potency (MCC-13) | Potency (MKL-1) | Potency (MKL-2) | Potency (UISO)

CCOC(=O)c1cncn1[C@H](C)c1ccccc1
inactive: max response (CRL-7250 [1]) 2.73% | outcome (HEK293) | outcome (HaCat [2]) | max response (KB-3-1) 6.23% | outcome (NIH3T3 [3]) | outcome (HACAT [5]) | outcome (HEK293T) | Potency (MCC-13) | Potency (MCC-26) | Potency (MKL-1) | Potency (MKL-2) | outcome (NIH3T3 [6]) | Potency (UISO)

COc1cccc2c1[C@]13CCN(CC4CC4)[C@H](C2)[C@]1(OC)CCC(=O)C3
inactive: outcome (CRL-7250 [1]) | outcome (HEK293) | outcome (HaCat [2]) | max response (KB-3-1) 7.72% | max response (NIH3T3 [3]) 3.8% | outcome (CRL-7250 [4]) | outcome (HACAT [5]) | outcome (HEK293T) | Potency (MCC-13) | Potency (MCC-26) | Potency (MKL-1) | Potency (MKL-2) | Potency (UISO)

O=[N+]([O-])c1ccc([As](=O)(O)O)cc1
active: Potency (SC27B) 4.47 µM | Potency (TAB109) 6.31 µM | Potency (TAB113) 7.08 µM | Potency (TAB165) 5.01 µM | Potency (W2) 4.78 µM | Potency (MKL-2) 8.41 µM
inactive: outcome (CRL-7250 [1]) | outcome (HEK293) | outcome (HaCat [2]) | max response (KB-3-1) -9.29% | outcome (NIH3T3 [3]) | outcome (CRL-7250 [4]) | outcome (HACAT [5]) | outcome (HEK293T) | Potency (MCC-13) | Potency (MKL-1) | outcome (NIH3T3 [6]) | Potency (UISO)

Clc1ccccc1C(c1ccccc1)(c1ccccc1)n1cccn1
inactive: outcome (CRL-7250 [1]) | max response (HEK293) -5.51% | max response (HaCat [2]) -3.22% | max response (KB-3-1) 9.15% | outcome (NIH3T3 [3]) | outcome (CRL-7250 [4]) | Potency (MCC-13) | Potency (MCC-26) | Potency (MKL-1) | Potency (MKL-2) | outcome (NIH3T3 [6]) | Potency (UISO)
